# Compound activity deposited in PubChem by National Center for Advancing Translational Sciences (NCATS).
# An excerpt weighted towards active compounds, which were near 21% of everything screened.
# Shiga inhibitor: blocks Shiga toxin action in Vero cells | Vero cells, Shiga toxin protein synthesis inhibition reporter | inhibition, % at 38.7 µM | hit rate 9.2% among 290,000; in the data active = inhibition mostly above about 28%, no sharp cut-off; inactive = mostly below about 43%; note: 0% is about no effect
# Pf growth 48h: inhibits P. falciparum growth in the first generation, 48 h | hit rate 5.9% among 310,000 | P. falciparum luciferase growth in erythrocytes, 48 h | Potency, µM (top dose mostly 28.7 µM), for inactives: at the highest dose activity change, negative = inhibition, actives largely listed as inhibitors | AID 504832; note: potency is the fitted concentration of half-maximal effect; % is set by controls: 0 for no effect and ±100 for the full control effect
#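 Growth was read as firefly luciferase luminescence after a 48 h, 37 C, 5% CO2 exposure of compounds to reporter-bearing P. falciparum cultures (0.1% parasitemia, 2% hematocrit final) in Albumax-supplemented RPMI 1640.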
# Pf growth 96h: inhibits malaria parasite growth, 96 h | hit rate 6.9% among 320,000 | Potency, µM (titrated, usually from 28.7 µM), inactives show top-dose activity change, negative = inhibition, hits mostly inhibitors | P. falciparum luciferase reporter growth, 96 h; note: potency is the fitted concentration of half-maximal effect; % is set by controls: 0 for no effect and ±100 for the full control effect
#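 Cell-based qHTS: luciferase-tagged P. falciparum in erythrocytes (2% hematocrit, 0.05% parasitemia final) incubated with compounds for 96 hours, 37 C, 5% CO2; luciferase detection reagent then added and luminescence measured.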
# CHX counter: counter-screen for Shiga toxin inhibitors: cycloheximide protein synthesis inhibition | cell reporter, cycloheximide protein synthesis inhibition counterscreen | hit rate 12% among 300,000 | max response, % | AID 2314; in the data active = max response mostly above about 13%, no sharp cut-off; inactive = mostly below about 14%; note: read at 38.3 µM for the half of the compounds with a filed dose; 0% is about no effect
# Active calls of the source: *; ? = inconclusive; · = no result shown; ! = not confirmed by another sample; [ ] = dose if it differs, or a comment. Unless noted, calls come from the whole dose curve; as a rule, active = well fitted inhibition curve with a large enough effect; inconclusive = small, poorly fitted or top-dose-only effect, or another doubt; inactive = no such curve, though single readings can be large or run the other way.
SMILES,Shiga inhibitor,Pf growth 48h,Pf growth 96h,CHX counter
COc1ccc(-c2csc(NC(=O)C3=COCCO3)n2)cc1OC,·,40%,38%,·
COc1ccc(NC(=S)NCCC2=CCCCC2)cc1OC,29,-23%,17%,12
N#Cc1nc(-c2ccc(Cl)cc2)oc1NCCc1ccccn1,35*,54%,?,12*
CN(C)CCN1C(=O)c2oc3ccc(Cl)cc3c(=O)c2C1c1cccc(Br)c1 (stereo not given),-14,1.9µM*,426%,3
c1ccc(CCNc2nc3ccccc3s2)cc1,85*,·,-36%,67*
c1ccc(CC2CCN(Cc3nc(-c4ccccc4)no3)CC2)cc1,29,?,·,15*
Cc1ccc(S(=O)(=O)Nc2cccc(-c3cn4ccsc4n3)c2)cc1,-4,-4%,5%,9.6*
CCOc1ccc(CN(C)C(=O)c2ccc(S(=O)(=O)N(C)c3ccccc3OC)cc2)cc1,·,13µM*,?,·
O=C(CNC(=O)c1ccc(Cl)cc1Cl)OCCCn1c(=O)[nH]c2ccccc21,·,8%,52%,·
N/C(=N\OC(=O)c1cc(Br)ccc1Cl)c1ccccn1,77*,159%[5.75 µM],33%,52*
COc1ccc(CNC(=O)c2ccc(N3CCCC3=O)cc2)cc1,39,39%,?,26
COC(=O)COc1ccc(S(=O)(=O)Nc2ccc3c(c2)OCO3)cc1,15,13%,47%,4
COc1ccc(OC)c(NC(=O)NC2CCCc3ccccc32)c1 (stereo not given),15,?,?,-4
Cc1ccc(NC(=O)c2ccc(=O)[nH]n2)cc1C,100*,80%,100%,48*
O=C(NC(Cc1ccccc1)c1nc2ccccc2[nH]1)C1CC(=O)N(c2ccc3c(c2)OCCO3)C1 (stereo not given),23,0%,2.9µM*,13
CCCN(C(=O)COc1ccc(Cl)cc1Cl)c1c(N)n(Cc2ccccc2)c(=O)[nH]c1=O,18,11%,-14%,13
CCOC(=O)c1nc2ccccc2s1,61*,90%,13%,27*
CCOC(=O)N/N=C/c1ccc(C)o1,5,11%,36%,2
CN(C(=O)Cn1cnc2sccc2c1=O)C1CCCCC1,·,52%,26%,·
Cc1ccccc1Cn1ccc(NC(=O)c2nc3ncccn3n2)n1,18,29%,21%,9.3*
CCCC(C(=O)NC(C)(C)C)N(C(=O)c1snc(C(N)=O)c1N)c1ccc2c(c1)OCCO2 (stereo not given),114*,45%,?,56*
CCc1ccc(NC(=O)CS(=O)CC(=O)Nc2ccc(-n3cnnn3)c(C)c2)cc1 (stereo not given),-5,8%,-6%,-5
CCN1CCN(CCCNC(=O)c2ccc3c(c2)NC(=O)c2ccccc2S3)CC1,1,15µM*,8.3µM*,-3
C/C(=N\Nc1cccc(Cl)c1)c1ccc(-n2ccnc2)cc1,-1,?,12µM*,-6
COCCN1C=C(C(=O)OC)C(c2ccc(OC)c(OC)c2)C(C(=O)OC)=C1,-2,-9%,·,-2
SMILES,Shiga inhibitor,Pf growth 48h,Pf growth 96h,CHX counter
Cc1cccc(NC(=O)c2ccc(Cl)c(S(=O)(=O)N3CCc4ccccc43)c2)n1,·,12µM*,12µM*,·
COc1ccc(C(=O)N/N=C(\C)CC(=O)Nc2ccc3c(c2)OCO3)cc1,55*,-1%,14%,37*
CC(=O)Nc1ccccc1-c1ccc(C)o1,16,35%,62%,16*
COc1ccc(/C=N/NC(=O)c2ccc(COc3cccc4cccnc34)cc2)cc1O,32*,?,?,13*
O=C(O)c1ccc(S(=O)(=O)N2CCCc3ccccc32)cc1,-2,13%,-2%,-1
O=C1CCCN1CCCNc1ncnc2c1cnn2-c1ccc(Cl)cc1,29*,85%,27%,28*
COc1cc(Cl)c(C)cc1NC(=O)CSc1cc(Cl)ccc1Cl,-4,-7%,?,-3
C/C(Cn1nnc([N+](=O)[O-])n1)=N\NC(=O)c1ccc(O)cc1,62*,?,?,23*
O=C(NCc1cccs1)c1cc(S(=O)(=O)N2CCOCC2)c(Cl)cc1Cl,-10,-22%,?,5
COc1ccc(Nc2cc(C)c3c(O)cccc3n2)cc1,57,2.3µM*,1.7µM*,32*
COc1cc(OC)c(OC)cc1/C=C1\SC(N2CCCCC2)=NC1=O,13,?,?,6
COc1ccc(C2CCCN2CC(O)COc2ccccc2C(C)C)cc1 (stereo not given),-6,12µM*,13µM*,-1
CCCc1nn2c(=O)cc(CSCC(=O)Nc3cccc(OC)c3)nc2s1,-2,-7%,38%,1
Cc1ccc(NC(=O)c2ccc3c(c2)OCCO3)nc1,·,-8%,-25%,·
Cc1ccc(CCNC(=O)CN(C)S(=O)(=O)c2ccc3c(c2)n(C)c(=O)c(=O)n3C)cc1,-4,?,9.3µM*,-3
O=C(Nc1ccccc1Oc1cccnc1)C1CCCN(Cc2ccc(F)cc2)C1 (stereo not given),-12,?,6%,-4
Cc1ccc(-n2c(C)nnc2SCC(=O)N2CCc3ccccc3C2)cc1,-12,10%,-1%,1
CC(OC(=O)C1CCN(S(=O)(=O)c2ccc(Cl)cc2)CC1)C(=O)NC1CCCCC1C (stereo not given),29,-16%,-7%,-1
O=C(COC(=O)C1=COCCO1)NCc1ccc(F)cc1,-7,?,37%,-3
C[C@@H]1C(=O)O[C@H]2[C@H](O)[C@@]34[C@H]5CC(C(C)(C)C)[C@]36[C@H](OC(=O)[C@H]6O)O[C@]4(C(=O)O5)[C@@]12O (stereo not given in full),-13,·,·,11
COc1cc(NC2c3ncccc3C(=O)N2Cc2ccco2)cc(OC)c1OC (stereo not given),-12,10%,?,-1
COc1ccc(Cc2nc3c4c(ncn3n2)Oc2c(ccc3ccccc23)C4c2ccc(OC)c(OC)c2)cc1 (stereo not given),3,2.6µM*,1.9µM*,-3
CCN(C(=O)c1cc2cc3ccc(C)cc3nc2o1)c1ccc(OC)cc1,37*,?,-24%,36*
COc1ccc(NC(=O)CN(c2ccccc2F)S(=O)(=O)c2ccc(C)cc2)c(OC)c1,-8,?,1%,-1
CCN(CC)S(=O)(=O)c1cccc(-c2nnc(SCCOc3ccc(Cl)cc3)o2)c1,4,-24%,10µM*,-4
SMILES,Shiga inhibitor,Pf growth 48h,Pf growth 96h,CHX counter
COc1ccccc1/C=N/NC(=O)c1ccc(N(C)S(=O)(=O)c2ccccc2)cc1,-9,9%,-18%,-9
CC1CCCCC12NC(=O)N(CC(=O)OCc1cccc(F)c1)C2=O (stereo not given),·,13µM*,?,·
Cc1ccc(F)c(CNC(=O)C2CCC(=O)N(CCCN3CCCC3=O)C2)c1F (stereo not given),12,3%,31%,27
CC(C)=CCC[C@](C)(O)C1CC[C@]2(C)[C@@H]1CC[C@@H]1[C@@]3(C)CCC(=O)C(C)(C)[C@@H]3CC[C@]12C (stereo not given in full),-4,·,·,-6
O=C(NN=C(Cc1ccccc1)Cc1ccccc1)c1ccc(F)cc1,77*,-32%,13µM*,36*
Cc1ccccc1-n1sc2cc(F)ccc2c1=O,41,?,33%,19
